Records with an inconclusive call do not appear. The source made the active and inactive calls. Unless noted, the call rests on the fitted dose curve; in most records, active means well fitted curve in the direction sought with a large enough effect; inconclusive means small, poorly fitted or top-dose-only effect, or another doubt; inactive means no such curve, though single readings can be large; an effect the other way counts as inactive or inconclusive.
How the values were obtained:
[1] = molecular target: Calcium and integrin-binding protein 1 (Homo sapiens) (UniProt Q99828); assay: Primary qHTS for Identification of Calcium Integrin Binding Protein 1 (CIB1) Competitor (AID 1508620);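 further: GST tagged CIB1 binding a fluorescein labelled alphaIIb integrin peptide tracer; top concentration of the series differs between compounds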
In short: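 Fluorescence polarization competition: GST-tagged CIB1 (1 uM final) preincubated with compound 15 min at room temperature, then FITC-labelled alphaIIb peptide (100 nM final) added. After 15 min at room temperature, polarization read at Ex 480/Em 540.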

[2] = Primary qHTS for inhibitors of nuclear receptor binding SET domain protein 2 (NSD2) in an isogenic RCH-ACV NSD2 p.E1099K mutant (9B) (AID 1645876); further: nearly all actives have a fitted effect of over 70% in size; further: potency means the concentration at half of the fitted maximal effect
[3] = Primary qHTS for inhibitors of nuclear receptor binding SET domain protein 2 (NSD2) in an RCH-ACV wild type WT cells (2C) (AID 1645877); further: nearly all actives have a fitted effect of over 70% in size; further: potency means the concentration at half of the fitted maximal effect
[4] = A High-Content qHTS Against Drug Library for the Identification of Small Molecules that Inhibit DYT1 Early Onset Primary Dystonia-Associated Cell Pathology (AID 1645839; calls by dose curve)
In short: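 Cells were seeded and left for 24 h, then dosed with compound alongside tetracycline induction of mutant EGFP-TorsinA. They were incubated for 48 h, fixed in 4% paraformaldehyde, permeabilized and imaged for mislocalization (%pathology) and cell count.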

[5] = Primary qHTS for small molecule stabilizers of the endoplasmic reticulum resident proteome: Secreted ER Calcium Modulated Protein (SERCaMP) assay (AID 1508630)
In short: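 The SH-SY5Y reporter protocol was run at 3 concentrations up to 38.3 uM (primary) or 11 concentrations (follow-up): 16 h compound, 100 nM thapsigargin for 4 h, then extracellular luciferase luminescence.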

[6] = molecular target: Cytochrome P450 2D6 (Homo sapiens) (UniProt P10635); assay: Cytochrome P450 family 2 subfamily D member 6 (CYP2D6) small molecule antagonists: luciferase biochemical (cell-free) qHTS assay (AID 1645840; active means well fitted curve in the direction sought with a large enough effect in the repeat runs; an effect the other way counts as inactive or inconclusive; further: nearly all actives have a fitted effect of over 55% in size; further: potency means the concentration at half of the fitted maximal effect)
In short: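 P450-Glo CYP2D6 system: proluciferin substrate converted by enzyme to luciferin, read by luminescence proportional to activity. Enzyme-substrate mix with compound 10 min at room temperature, then NADPH regeneration 1 h before detection reagent.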

[7] = molecular target: Cytochrome P450 3A4 (Homo sapiens) (UniProt P08684); assay: Cytochrome P450 family 3 subfamily A member 4 (CYP3A4) small molecule antagonists: luciferase qHTS assay (AID 1645841; active means well fitted curve in the direction sought with a large enough effect in the repeat runs; an effect the other way counts as inactive or inconclusive; further: nearly all actives have a fitted effect of over 45% in size)
In short: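 P450-Glo CYP3A4 enzyme with proluciferin substrate preincubated 10 min with compound at room temperature, then NADPH regeneration 1 h. Luciferin detection reagent added for 20 min; luminescence recorded. Ketoconazole positive control.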

[8] = molecular target: Cytochrome P450 2C9 (Homo sapiens) (UniProt P11712); assay: Cytochrome P450 family 2 subfamily C member 9 (CYP2C9) small molecule antagonists: luciferase biochemical (cell-free) qHTS assay (AID 1645842; active means well fitted curve in the direction sought with a large enough effect in the repeat runs; an effect the other way counts as inactive or inconclusive; further: nearly all actives have a fitted effect of over 55% in size; further: potency means the concentration at half of the fitted maximal effect)
In short: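 P450-Glo CYP2C9 system: proluciferin substrate with enzyme in mix containing 0.4% BSA, 10 min at room temperature, then NADPH regeneration solution added and incubated 1 h at 37C. Detection reagent stopped reaction; luminescence read after 20 min as RLU.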

[9] = Counterscreen qHTS for small molecule stabilizers of the endoplasmic reticulum resident proteome: GLuc-NoTag assay (AID 1508627);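 further: SH-SY5Y cells given compound then 100 nM thapsigargin to empty ER calcium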
In short: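 Counterscreen line: SH-SY5Y-GLuc-NoTag. Seed, 5 h; compound, 19 h; thapsigargin 100 nM, 4 h; 37C/5% CO2. Readout: secreted GLuc luminescence, coelenterazine 0.07x final, no lysis.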

[10] = Confirmatory qHTS for small molecule stabilizers of the endoplasmic reticulum resident proteome: Secreted ER Calcium Modulated Protein (SERCaMP) assay (AID 1508628); further: nearly all actives have a fitted effect of over 40% in size; further: potency means the concentration at half of the fitted maximal effect
In short: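 GLuc-SERCaMP-expressing SH-SY5Y cells, pretreated 16 h with compound, are challenged with thapsigargin to empty ER calcium stores; after 4 h, coelenterazine is added directly to the medium and luminescence is imaged.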

[11] = Cytotoxicity counterscreen for inhibitors of SARS-CoV-2 cell entry (AID 1645845; calls by dose curve; further: nearly all actives have a fitted effect of over 50% in size)
In short: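 Counterscreen run in the same HEK293-ACE2 line as the pseudotyped-particle entry assay, without particles. Viability after 48 h at 37 C was read as ATP luminescence, scaled between cell-containing and cell-free wells.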

[12] = Primary qHTS to identify inhibitors of SARS-CoV-2 cell entry (AID 1645846; calls by dose curve; further: nearly all actives have a fitted effect of over 45% in size); conditions: activity change, negative = inhibition: at 57.1 µM (top of the series) unless noted
In short: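 HEK293-ACE2 (Expi293F, stable hACE2), 1500 cells/well, o/n 37C; cpd 23 nL pin, 1 h; MLV-PP w/ SARS-CoV-2-S (Wuhan-Hu-1, Δ19 C-term); 48 h 37C; Bright-Glo luminescence; normalized vs S-PP and bald PP.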

[13] = molecular target: Papain (Carica papaya) (UniProt P00784); assay: Primary qHTS assay for inhibitors of the protease papain (AID 1645873);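 further: papain turnover of Z-FR-AMC read as the AMC fluorescence gain over 10 min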
[14] = molecular target: N-terminal Xaa-Pro-Lys N-methyltransferase 1 (Homo sapiens) (UniProt Q9BV86); assay: Confirmatory qHTS for Inhibitors of N-terminal methyltransferase 1 (NTMT1): MTaseGlo Assay (AID 1645874);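 further: luminescence from SAH made as NTMT1 methylates SPKRIA peptide using SAM; nearly all actives have a fitted effect of over 65% in size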
In short: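 SPKRIA peptide at 1 uM was methylated by 125 nM NTMT1 using 100 uM SAM over 30 min at room temperature, following a 15 min compound preincubation. Product SAH was detected luminescently.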

Calcium and integrin-binding protein 1 (Homo sapiens), sequence (Q99828 whole entry, looked up): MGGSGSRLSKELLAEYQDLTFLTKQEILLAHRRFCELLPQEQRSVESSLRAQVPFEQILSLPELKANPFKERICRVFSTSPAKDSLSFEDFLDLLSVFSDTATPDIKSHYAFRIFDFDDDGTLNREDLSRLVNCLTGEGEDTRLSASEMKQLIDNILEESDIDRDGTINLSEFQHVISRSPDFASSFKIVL
Cytochrome P450 2C9 (Homo sapiens), sequence (P11712 whole entry, looked up): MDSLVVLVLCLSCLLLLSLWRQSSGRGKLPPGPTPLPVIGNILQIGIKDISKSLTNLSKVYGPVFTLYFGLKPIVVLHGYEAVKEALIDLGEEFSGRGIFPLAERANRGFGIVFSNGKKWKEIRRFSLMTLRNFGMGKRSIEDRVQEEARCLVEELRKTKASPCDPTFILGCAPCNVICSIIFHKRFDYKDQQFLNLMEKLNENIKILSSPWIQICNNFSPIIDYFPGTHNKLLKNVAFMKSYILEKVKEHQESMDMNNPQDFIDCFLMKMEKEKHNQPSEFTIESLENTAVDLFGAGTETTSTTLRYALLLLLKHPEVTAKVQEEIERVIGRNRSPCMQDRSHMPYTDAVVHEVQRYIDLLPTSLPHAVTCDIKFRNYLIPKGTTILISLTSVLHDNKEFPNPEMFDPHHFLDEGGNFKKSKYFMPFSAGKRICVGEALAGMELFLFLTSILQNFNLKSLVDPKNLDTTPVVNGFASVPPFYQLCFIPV
Cytochrome P450 2D6 (Homo sapiens), sequence (P10635 whole entry, looked up): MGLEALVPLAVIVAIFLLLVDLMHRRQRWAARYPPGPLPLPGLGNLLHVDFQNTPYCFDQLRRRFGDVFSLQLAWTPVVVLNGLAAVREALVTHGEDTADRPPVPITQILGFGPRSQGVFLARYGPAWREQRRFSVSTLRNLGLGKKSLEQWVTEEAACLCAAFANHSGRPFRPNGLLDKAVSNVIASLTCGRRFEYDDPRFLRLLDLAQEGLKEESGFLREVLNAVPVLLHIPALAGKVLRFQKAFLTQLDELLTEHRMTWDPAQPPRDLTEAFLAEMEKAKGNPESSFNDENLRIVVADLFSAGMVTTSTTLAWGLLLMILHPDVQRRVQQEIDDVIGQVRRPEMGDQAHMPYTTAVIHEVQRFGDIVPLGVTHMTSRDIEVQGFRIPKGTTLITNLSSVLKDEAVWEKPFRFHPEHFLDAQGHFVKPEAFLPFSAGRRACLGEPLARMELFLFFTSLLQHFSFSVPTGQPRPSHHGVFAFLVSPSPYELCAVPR
Cytochrome P450 3A4 (Homo sapiens), sequence (P08684 whole entry, looked up): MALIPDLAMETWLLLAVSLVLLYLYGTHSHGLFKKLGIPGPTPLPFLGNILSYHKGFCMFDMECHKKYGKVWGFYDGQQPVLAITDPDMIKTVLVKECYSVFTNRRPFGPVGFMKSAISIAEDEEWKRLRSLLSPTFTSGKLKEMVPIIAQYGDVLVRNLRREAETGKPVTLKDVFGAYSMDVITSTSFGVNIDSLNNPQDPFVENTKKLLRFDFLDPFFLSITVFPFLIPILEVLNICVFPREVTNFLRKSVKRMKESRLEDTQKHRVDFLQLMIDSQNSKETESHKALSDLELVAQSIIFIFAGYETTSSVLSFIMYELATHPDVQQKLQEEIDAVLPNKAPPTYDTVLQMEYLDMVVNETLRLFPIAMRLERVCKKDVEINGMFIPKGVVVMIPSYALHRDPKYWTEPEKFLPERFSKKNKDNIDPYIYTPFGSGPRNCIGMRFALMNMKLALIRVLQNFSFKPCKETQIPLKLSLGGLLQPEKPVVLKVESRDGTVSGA
N-terminal Xaa-Pro-Lys N-methyltransferase 1 (Homo sapiens), sequence (Q9BV86 whole entry, looked up): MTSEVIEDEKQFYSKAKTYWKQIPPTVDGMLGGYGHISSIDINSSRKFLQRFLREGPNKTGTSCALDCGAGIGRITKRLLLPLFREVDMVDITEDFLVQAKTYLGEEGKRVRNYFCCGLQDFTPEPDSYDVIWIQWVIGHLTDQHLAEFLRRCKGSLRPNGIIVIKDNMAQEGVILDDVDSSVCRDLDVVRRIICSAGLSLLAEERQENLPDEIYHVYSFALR
Papain (Carica papaya), sequence (P00784 whole entry, looked up): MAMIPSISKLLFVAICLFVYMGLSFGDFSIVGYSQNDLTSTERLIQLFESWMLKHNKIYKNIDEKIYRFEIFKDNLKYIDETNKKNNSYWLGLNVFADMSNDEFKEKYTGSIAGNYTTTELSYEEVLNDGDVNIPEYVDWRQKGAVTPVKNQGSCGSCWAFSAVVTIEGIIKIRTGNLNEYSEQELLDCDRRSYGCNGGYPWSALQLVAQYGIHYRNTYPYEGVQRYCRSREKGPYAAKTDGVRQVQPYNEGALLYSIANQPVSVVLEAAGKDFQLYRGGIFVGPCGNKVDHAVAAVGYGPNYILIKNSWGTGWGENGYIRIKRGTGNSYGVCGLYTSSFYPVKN

c1ccc(CN2CCNCC2)cc1
inactive: Potency [1] | Potency [2] | Potency [3]

CC(=O)C1CCOC1=O (stereo not given)
inactive: Potency [1] | outcome [4] | Potency [2] | Potency [3]

COc1cccc([C@@]2(O)CCCC[C@@H]2CN(C)C)c1
inactive: Potency [5] | outcome [4] | Potency [6] | Potency [7] | Potency [8] | Potency [2] | Potency [3]

C[C@H]1[C@@H]2Cc3ccc(O)cc3[C@@]1(C)CCN2C
inactive: outcome [9] | outcome [4] | Potency [8] | Potency [2] | Potency [3]
active: Potency [10] 22.4 µM | Potency [6] 107 µM

CC(C)(C)NCC(O)c1cc(Cl)c(N)c(C(F)(F)F)c1 (stereo not given)
inactive: Potency [1] | Potency [5] | Potency [8] | Potency [11] | Potency [2] | Potency [3]

C[C@]12CC[C@H]3[C@@H](CC[C@@]45O[C@H]4C(O)=C(C#N)C[C@]35C)[C@H]1CC[C@H]2O
-26.2%: activity change, negative = inhibition [12]
inactive: Potency [1] | outcome [4] | Potency [11]
active: Potency [2] 15 µM | Potency [3] 10.6 µM

Nc1ccccc1C(=O)O
inactive: Potency [1] | outcome [4] | Potency [6] | Potency [8]

CCCN(CCC)C(=O)Cc1c(-c2ccc(Cl)cc2)nc2ccc(Cl)cn12
active: Potency [8] 12.3 µM
inactive: Potency [1] | Potency [2] | Potency [3]

C#CC(O)(C=CCl)CC (stereo not given)
-20.1%: activity change, negative = inhibition [12]
inactive: Potency [1] | Potency [6] | Potency [8] | Potency [11] | Potency [2] | Potency [3]

CC(=O)OCC1=C(C(=O)O)N2C(=O)[C@@H](N)[C@H]2SC1
inactive: Potency [1] | Potency [8] | Potency [2] | Potency [3]
active: Potency [6] 5.35 µM

O=c1[nH]oc2c1CCNC2
inactive: Potency [1] | Potency [5] | Potency [8] | outcome [13] | Potency [2] | Potency [3]

COC(=O)[C@@H](N)CCCN/C(N)=N/[N+](=O)[O-]
inactive: Potency [1] | Potency [2] | Potency [3]

O=[N+]([O-])O[C@H]1CO[C@H]2[C@@H]1OC[C@H]2O[N+](=O)[O-]
-33.3%: activity change, negative = inhibition [12]
inactive: Potency [1] | Potency [7] | Potency [8] | Potency [11] | Potency [2] | Potency [3]

C[C@]12CC[C@@H]3c4ccc(OC(=O)N(CCCl)CCCl)cc4CC[C@H]3[C@@H]1CC[C@@H]2OP(=O)(O)O
inactive: Potency [1] | Potency [11] | Potency [12] | Potency [2] | Potency [3]

CCN(CCO)CCn1c(Cc2ccccc2)nc2c1c(=O)n(C)c(=O)n2C
inactive: Potency [1] | Potency [5] | Potency [2] | Potency [3]

O=C1OC(CCN2CCCCC2)OC1(c1ccccc1)c1ccccc1 (stereo not given)
inactive: Potency [1] | Potency [5]
active: Potency [2] 8.41 µM | Potency [3] 13.3 µM

CC(=O)NC1CCSC1=O (stereo not given)
inactive: Potency [1] | outcome [4] | Potency [2] | Potency [3]

C[C@]12CCC(=O)C=C1CC[C@@H]1[C@@H]2CC[C@@]2(C)[C@H]1CC[C@]2(C)O
inactive: Potency [1] | Potency [5] | outcome [14]
active: Potency [2] 23.7 µM

O=c1oc2ccccc2c(O)c1Cc1c(O)c2ccccc2oc1=O
inactive: outcome [9] | Potency [10] | Potency [11] | Potency [12]
active: Potency [2] 21.1 µM

CCN[C@@H](C)Cc1ccccc1
inactive: Potency [1] | Potency [2] | Potency [3]
active: Potency [6] 6.28 µM

CN(C)CCc1c[nH]c2cccc(OP(=O)(O)O)c12
inactive: Potency [1] | Potency [5] | Potency [2] | Potency [3]

COc1cc(OC)c(OC)cc1C=O
inactive: Potency [1] | outcome [4] | Potency [6] | Potency [2] | Potency [3]

CC(C)(N)Cc1ccccc1Cl
inactive: Potency [1] | outcome [4] | Potency [2] | Potency [3]
active: Potency [6] 13.8 µM

CC[N+]1(CC)CCC(OC(=O)C(O)(c2ccccc2)c2ccccc2)C1 (stereo not given)
inactive: Potency [1] | outcome [4] | Potency [8] | Potency [2] | Potency [3]
active: Potency [6] 12.9 µM

C[C@]12CCC(=O)C=C1CC[C@@H]1[C@@H]2CC[C@]2(C)C(=O)CC[C@@H]12
inactive: Potency [5] | outcome [4] | Potency [6] | Potency [7] | Potency [11] | Potency [12]

COc1ccc2c3c1O[C@H]1[C@H](O)CC[C@H]4[C@@H](C2)N(C)CC[C@@]341
inactive: Potency [1] | outcome [4] | Potency [6] | Potency [8] | Potency [2] | Potency [3]

CN1C(=O)COc2c(C(=O)NC3CN4CCC3CC4)cc(Cl)cc21 (stereo not given)
inactive: Potency [1] | Potency [5] | Potency [8] | Potency [11] | Potency [2] | Potency [3]

Nc1ccc([As](=O)(O)O)cc1
inactive: Potency [1] | outcome [4] | Potency [7] | Potency [8] | Potency [11] | Potency [2] | Potency [3]
-1.46%: activity change, negative = inhibition [12]

CN1CC[C@]23c4c5ccc(O)c4O[C@H]2[C@@H](O)CC[C@H]3[C@H]1C5
inactive: Potency [1] | outcome [4] | Potency [8] | Potency [2] | Potency [3]

CC(C)NC(C)C
inactive: Potency [1] | Potency [6] | Potency [8] | Potency [11] | Potency [12] | Potency [2] | Potency [3]

COc1cc(CCN)cc(OC)c1OC
inactive: Potency [1] | Potency [5]
active: Potency [3] 41.8 µM
